This is a sample that favours compounds with a hit; in the whole collection about 2.4% have one here.
Pol beta inh-1: inhibitors of human DNA polymerase beta; 340,000 compounds, 1.3% hits; Pol beta primer extension/strand displacement, fluorescence kinetic; P06746; AID 485314; Potency, µM (titrated, usually from 114 µM), without a hit: at the highest dose activity change, negative = inhibition, actives largely listed as inhibitors; note: potency is the fitted concentration of half-maximal effect; % is set by controls: 0 for no effect and ±100 for the full control effect
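Preincubation: enzyme (10 nM) with compound, 15 min, RT. Reaction: substrate added to 50 nM final. Reads: 0 and 10 min. Analysis: normalized, Hill fit.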
FEN1 inh: blocks human flap endonuclease 1; P39748; Recombinant FEN1 flap cleavage, fluorescence, 15 min; Potency, µM (series often up to 114 µM), inactives show top-dose activity change, negative = inhibition, actives largely listed as inhibitors; 390,000 compounds, 0.35% hits; AID 588795; note: potency is the fitted concentration of half-maximal effect; % is set by controls: 0 for no effect and ±100 for the full control effect; nearly all actives have a fitted effect of over 65% in size
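Quantitative HTS format: each compound was titrated, incubated with 10 nM nuclease for 15 min at room temperature, then challenged with flap substrate at 50 nM final. Signal change over 15 min gave concentration–effect curves.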
Pol eta inh-1: inhibitors of human DNA polymerase eta; AID 588591; Potency, µM (titrated, usually from 114 µM), for the others: top-dose activity change, negative = inhibition, hits mostly inhibitors; Q9Y253; recombinant Pol eta, fluorescent DNA replication assay; 390,000 compounds, 1.2% hits; note: potency is the fitted concentration of half-maximal effect; % is set by controls: 0 for no effect and ±100 for the full control effect
Target sequence (Q9Y253 whole entry, looked up): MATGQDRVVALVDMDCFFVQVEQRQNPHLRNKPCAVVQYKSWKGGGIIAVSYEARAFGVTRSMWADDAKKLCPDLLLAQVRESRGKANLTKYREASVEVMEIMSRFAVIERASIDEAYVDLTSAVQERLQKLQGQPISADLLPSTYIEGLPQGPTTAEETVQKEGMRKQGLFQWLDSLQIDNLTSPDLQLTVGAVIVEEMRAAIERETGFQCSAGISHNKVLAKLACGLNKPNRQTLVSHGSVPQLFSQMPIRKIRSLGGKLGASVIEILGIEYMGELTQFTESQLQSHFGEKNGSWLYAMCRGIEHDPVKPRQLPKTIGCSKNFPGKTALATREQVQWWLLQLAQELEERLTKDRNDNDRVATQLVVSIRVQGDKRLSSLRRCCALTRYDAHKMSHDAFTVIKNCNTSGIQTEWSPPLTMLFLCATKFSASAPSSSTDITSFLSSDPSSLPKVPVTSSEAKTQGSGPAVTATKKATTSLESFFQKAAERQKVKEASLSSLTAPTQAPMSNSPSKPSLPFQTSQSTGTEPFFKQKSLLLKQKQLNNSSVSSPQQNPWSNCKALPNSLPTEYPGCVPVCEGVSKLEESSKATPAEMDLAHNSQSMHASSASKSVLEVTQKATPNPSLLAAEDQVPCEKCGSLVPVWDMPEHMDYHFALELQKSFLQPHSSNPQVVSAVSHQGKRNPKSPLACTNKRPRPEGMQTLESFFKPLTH
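Fluorescent replication assay: 50 nM final substrate added after a 15 min room-temperature compound preincubation with 10 nM enzyme. Signal taken at 0 min and again at 10 min.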
Pol kappa inh-1: DNA polymerase kappa (human) inhibition; purified Pol kappa, fluorescent DNA synthesis assay, 10 min; 400,000 compounds, 0.53% hits; Potency, µM (series often up to 107 µM), without a hit: at the highest dose activity, negative = inhibition, hits mostly inhibitors; note: potency is the fitted concentration of half-maximal effect; % is set by controls: 0 for no effect and ±100 for the full control effect
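Inhibition of 10 nM Pol kappa is measured by a fluorescent read-out at 0 and 10 min following addition of 50 nM substrate (final), with a 15-min room-temperature compound preincubation.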
Pol iota inh: DNA polymerase iota (human) inhibition. Q9UNA4. Pol iota fluorescent replication assay, 10 min. Potency, µM (doses to about 115 µM), without a hit: at the highest dose activity, negative = inhibition, hits mostly inhibitors. 390,000 compounds, 1% hits; note: potency is the fitted concentration of half-maximal effect
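Fluorescent replication assay read twice, at 0 min and 10 min after adding 50 nM (final) substrate. Enzyme (10 nM) and compounds were first incubated 15 min at room temperature; enzyme-free buffer wells were negative controls.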
PGK inhibitor: T. brucei PGK inhibition; P07378; PGK/GAPDH coupled, Kinase-Glo luminescence, 60 min; Potency, µM (doses to about 57.5 µM), without a hit: top-dose activity change, negative = inhibition, most hits filed as inhibitors; 380,000 compounds, 0.043% hits; AID 602233; note: potency is the fitted concentration of half-maximal effect; % is set by controls: 0 for no effect and ±100 for the full control effect; nearly all actives have a fitted effect of over 60% in size
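Luminescent ATP detection (Kinase-Glo Plus) follows a 60-minute room-temperature incubation, with wells lacking PGK as controls. Buffer: 100 mM TEA (pH 7.6), 5 mM MgCl2, 0.01% Tween-20. Coupling enzyme GAPDH (100 nM final) supplies unstable 1,3-BPG in-well.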
Pol beta inh-2: Human Pol beta inhibitor hit validation | shares compounds with Pol beta inh-1 | Pol beta primer extension/strand displacement, fluorescence kinetic | Potency, µM, most hits filed as inhibitors | 250 compounds, 87% hits; calls by dose curve; note: potency is the fitted concentration of half-maximal effect
Klenow counter: counter-screen for DNA polymerase beta inhibitors: Klenow fragment inhibition | shares compounds with Pol beta inh-1 | Klenow exo- polymerase counter-screen, fluorescent DNA substrate | activity change, negative = inhibition, % at 57.1 µM | 250 tested, under 10 active | AID 540300
HIV RT counter: inhibits HIV-1 reverse transcriptase in counter-screen | shares compounds with Pol beta inh-1 | HIV-1 RT polymerase activity, counter-screen | activity % (negative = inhibition, positive = activation), % at 57.1 µM | 250 tested, under 10 active
POLB inh gel: validation of human DNA polymerase beta inhibitors; inhibition, % at 10 µM; 110 compounds, 91% hits; radiolabeled primer extension gel assay, phosphorimager; shares compounds with Pol beta inh-1;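 active = inhibition at 10 µM of 30% or more; inconclusive = no clear call, values can overlap the other calls; inactive = inhibition at 10 µM under 30%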
PGK validate: blocks T. brucei phosphoglycerate kinase; shares compounds with Pol kappa inh-1; TbPGK coupled GAPDH assay, Kinase-Glo luminescence; Potency, µM (highest dose often 57.5 µM), inactives show top-dose activity change, negative = inhibition, hits mostly inhibitors; 500 compounds, 79% hits; AID 686980; note: potency is the fitted concentration of half-maximal effect; % is set by controls: 0 for no effect and ±100 for the full control effect; nearly all actives have a fitted effect of over 65% in size
POLI cherry-pick: Human Pol iota inhibitor confirmatory assay; Potency, µM, usual class: inhibitors; Pol iota primer extension, TAMRA/BHQ fluorescence; shares compounds with Pol kappa inh-1; 1,500 compounds, 77% hits; note: potency is the fitted concentration of half-maximal effect
Pol kappa inh-2: confirmation of human DNA polymerase kappa inhibitors; shares compounds with Pol eta inh-1; AID 720501; purified Pol-kappa, fluorescent strand-displacement substrate; Potency, µM, actives largely listed as inhibitors; 920 compounds, 76% hits; note: potency is the fitted concentration of half-maximal effect
Pol eta inh-2: Pol eta (human) inhibition, cherry-pick confirmation. 2,600 compounds, 64% hits. shares compounds with Pol eta inh-1. AID 720502. Potency, µM, actives largely listed as inhibitors. Pol eta primer extension, TAMRA/BHQ fluorescence, 10 min; note: potency is the fitted concentration of half-maximal effect
An asterisk follows results filed as active; i = inactive; ? = inconclusive; · = no result given; [ ] = dose if it differs, or a comment. Unless noted, calls come from the whole dose curve; as a rule, active = well fitted curve in the direction sought with a large enough effect; inconclusive = small, poorly fitted or top-dose-only effect, or another doubt; inactive = no such curve, though single readings can be large; an effect the other way counts as inactive or inconclusive.

SMILES | Pol beta inh-1 | FEN1 inh | Pol eta inh-1 | Pol kappa inh-1 | Pol iota inh | PGK inhibitor | Pol beta inh-2 | Klenow counter | HIV RT counter | POLB inh gel | POLI cherry-pick | Pol eta inh-2 | others
COc1ccc(NC(=O)CSc2nc(O)cc(=O)[nH]2)c(OC)c1 | -30% | -1% | -8% | 1% | 2% | -10% | · | · | · | · | · | ·
CCNC(=O)COC(=O)c1cc(-c2ccco2)nc2ccccc12 | 13µM* | ? | 20µM* | 35µM* | 8.9µM* | -23% | 25* | -20 | 5 | 98* | 34* | 38*
O=C(CSc1ccsc1[N+](=O)[O-])Nc1cc(F)ccc1F | 13µM* | ? | 7.1µM* | 25µM* | ? | ? | 25* | -33 | -5 | 99* | 67* | 43* | PGK validate=15µM*
Clc1ccc(-c2csc3ncnc(Sc4nnnn4-c4ccccc4)c23)cc1 | · | -2% | · | 6% | -3% | · | · | · | · | · | · | ·
Cc1ccc(C)c(OCC(=O)Nc2cc(NC(=O)COc3cc(C)ccc3C)cc(C(=O)O)c2)c1 | 0% | -25% | 50µM* | -13% | ? | -19% | · | · | · | · | · | 67*
Cc1oc(C(=O)O)cc1COc1cccc2cccnc12 | 10µM* | ? | 8.9µM* | ? | 10µM* | -28% | 16* | -23 | 2 | · | 67* | ?
CC1CCCCC1NC(=O)COC(=O)c1c2c(nc3ccccc13)/C(=C/c1ccco1)CC2 (stereo unspecified) | 11µM* | ? | 8.9µM* | 10µM* | 3.5µM* | -10% | 18* | -27 | -5 | · | 34* | 21*
CSc1ccccc1NC(=O)c1noc2c1CCC2 | 10µM* | ? | 28µM* | ? | 20µM* | ? | 32* | -10 | 3 | 93* | 67* | 60*
CC(=O)c1ccc(NC(=O)CSc2ccsc2[N+](=O)[O-])cc1 | 5.6µM* | -4% | 11µM* | ? | ? | -5% | 22* | -29 | 18 | 99* | 42* | ? | Pol kappa inh-2=38*
Cc1cccc(NC(=O)c2oc3ccc(S(=O)(=O)N4CCC5(CC4)OCCO5)cc3c2C)c1C | -12% | 3% | -18% | -14%[60.1 µM] | 12% | 0% | · | · | · | · | · | ·

From PubChem BioAssay
